Assay [1] in a line: optical density shifts of acrAB sulA E. coli – strain DRC41, OD650, 48 h, E. coli filamentation inducer project, primary screen (AID 1152).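 Also: E. coli MC1000 strain DRC41 lacking acrAB efflux pump and sulA.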 To be noted: higher = more signal, called active from +8 up or from −8 down.
Assay [2] is described as follows: probe aLefty1 binding on compound microarray – biochemical, small-molecule microarray, 635/667 nm fluorescence, primary screen (AID 1153).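 Also: score merges spot fluorescence with signal-to-noise ratio from the scanned slide images.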 To be noted: higher = more signal.
Assay [3] is described as follows: plasmodial surface anion channel blockers, osmotic lysis – cell-based, P. falciparum Indochina, OD700, 1 h, primary screen (AID 1154). To be noted: P. falciparum Indochina infected RBC osmotic lysis, higher = more signal, called active from +8 up or from −8 down.
The nature of assay [4]: plasmodial surface anion channel blockers, osmotic lysis – cell-based, P. falciparum Indochina, OD700, 2 h, primary screen (AID 1155).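 Also: lysis reports solute entry through the parasite surface anion channel PSAC.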 To be noted: P. falciparum Indochina infected erythrocytes, higher = more signal, called active from +8 up or from −8 down.
Assay [5] can be described thus: changes in parasitized red cell lysis, either direction – P. falciparum Indochina, OD700, 3 h, PSAC antagonist project, primary screen (AID 1156). To be noted: P. falciparum-infected erythrocytes, osmotic lysis, higher = more signal, called active from +8 up or from −8 down.
A short description of assay [6]: plasmodial surface anion channel blockers, osmotic lysis – cell-based, P. falciparum Indochina, OD700, 18 h, primary screen (AID 1157). To be noted: P. falciparum Indochina infected erythrocytes, osmotic lysis OD700, 18 h; higher = more signal, called active from +8 up or from −8 down.
The nature of assay [7]: S6 kinase pathway phospho-S6 level changes – cell-based, A549, cytoblot, luminescence, serum-stimulated, primary screen (AID 1158).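 Also: serum-stimulated A549 lung adenocarcinoma cells; signal is phosphorylated S6 detected by cytoblot immunostaining with HRP secondary.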 To be noted: 5 h, higher = more signal.
The target of assay [8] is NADPH oxidase 2 (Homo sapiens) (UniProt P04839). Put plainly: compounds shifting NOX2 Amplex Red fluorescence – cell-based, HEK293-NOX2, PMA-stimulated, NOX inhibitor project, primary screen (AID 1159). Also: test concentration not given here. To be noted: 45 min, higher = more signal, called active from +8 up or from −8 down.
NADPH oxidase 2 (Homo sapiens), sequence (P04839 whole entry, looked up): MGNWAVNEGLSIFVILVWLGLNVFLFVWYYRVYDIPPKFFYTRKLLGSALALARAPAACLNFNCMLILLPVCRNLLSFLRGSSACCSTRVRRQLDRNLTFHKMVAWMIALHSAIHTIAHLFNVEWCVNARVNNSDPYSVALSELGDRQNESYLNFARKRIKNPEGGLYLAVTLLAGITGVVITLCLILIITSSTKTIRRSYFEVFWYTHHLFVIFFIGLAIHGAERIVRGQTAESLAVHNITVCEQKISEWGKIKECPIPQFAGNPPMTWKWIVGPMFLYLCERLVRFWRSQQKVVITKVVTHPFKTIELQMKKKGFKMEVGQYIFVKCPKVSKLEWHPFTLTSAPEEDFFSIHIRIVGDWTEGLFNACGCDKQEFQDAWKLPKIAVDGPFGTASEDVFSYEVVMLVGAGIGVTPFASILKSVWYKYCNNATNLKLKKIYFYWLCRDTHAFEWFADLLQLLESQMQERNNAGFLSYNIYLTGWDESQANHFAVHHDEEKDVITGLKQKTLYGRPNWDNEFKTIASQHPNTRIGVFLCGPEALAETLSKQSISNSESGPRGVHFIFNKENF
In assay [9] the target is NADPH oxidase 4 (Homo sapiens) (UniProt Q9NPH5). Put plainly: compounds shifting NOX4 Amplex Red fluorescence – cell-based, HEK293-NOX4, tetracycline-induced, NOX inhibitor project, primary screen (AID 1160). To be noted: HEK293-NOX4, Amplex Red H2O2 fluorescence, 45 min; higher = more signal, called active from +8 up or from −8 down.
NADPH oxidase 4 (Homo sapiens), sequence (Q9NPH5 whole entry, looked up): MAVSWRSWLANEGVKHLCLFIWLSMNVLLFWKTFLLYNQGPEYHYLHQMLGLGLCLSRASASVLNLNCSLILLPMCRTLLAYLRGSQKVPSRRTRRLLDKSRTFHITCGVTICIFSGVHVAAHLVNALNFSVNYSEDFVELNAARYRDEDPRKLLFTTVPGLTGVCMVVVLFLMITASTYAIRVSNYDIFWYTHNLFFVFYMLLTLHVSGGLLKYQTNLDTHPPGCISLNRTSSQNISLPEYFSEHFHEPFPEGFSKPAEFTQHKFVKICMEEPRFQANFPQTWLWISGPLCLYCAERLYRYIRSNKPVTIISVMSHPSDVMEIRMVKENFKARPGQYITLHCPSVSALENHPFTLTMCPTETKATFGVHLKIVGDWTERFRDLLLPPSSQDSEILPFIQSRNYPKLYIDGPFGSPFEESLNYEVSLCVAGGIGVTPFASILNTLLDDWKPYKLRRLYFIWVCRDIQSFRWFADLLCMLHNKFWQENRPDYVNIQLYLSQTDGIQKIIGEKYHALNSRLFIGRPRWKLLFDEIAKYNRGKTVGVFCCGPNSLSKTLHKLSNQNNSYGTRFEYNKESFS
Assay [10] has as its target NADPH oxidase 5 (Homo sapiens) (UniProt Q96PH1). Put plainly: compounds shifting NOX5 Amplex Red fluorescence – cell-based, HEK293-NOX5, NOX inhibitor project, primary screen (AID 1161). To be noted: HEK293-NOX5, ionomycin, 45 min, higher = more signal.
Assay [11] can be described thus: compound effects on lung adenocarcinoma cell viability – A549, calcein-AM fluorescence, 48 h, basal, profiling panel (AID 1162). Also: test concentration not given here. To be noted: higher = more signal.
Assay [12] is described as follows: compound effects on differentiated 3T3-L1 adipocyte viability – cell-based, 3T3-L1 adipocytes, calcein-AM fluorescence, 48 h, basal, profiling panel (AID 1163). Also: test concentration not given here. To be noted: 3T3-L1 adipocytes viability, higher = more signal.
Assay [13] in a line: compound effects on hepatocellular carcinoma cell viability – HepG2, calcein-AM fluorescence, 48 h, basal, profiling panel (AID 1164). Also: test concentration not given here. To be noted: higher = more signal.
Assay [14] is described as follows: compound effects on multiple myeloma cell viability – MM1S, calcein-AM fluorescence, 48 h, basal, profiling panel (AID 1165).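 Also: viability of MM1S multiple myeloma cells under basal unstimulated conditions; test concentration not given here.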 To be noted: higher = more signal.
Assay [15] in a line: calcein-AM signal in unstimulated myeloma cells – cell-based, calcein-AM fluorescence, 48 h, PK04 Diversity Set, profiling panel (AID 1166).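 Also: cells grown under basal conditions without added stimulus; test concentration not given here.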 To be noted: RPMI8226 myeloma viability, higher = more signal.
The nature of assay [16]: JC-1 mitochondrial signal, unstimulated HepG2 cells – cell-based, JC-1 fluorescence, 24 h, 100 nL compound, profiling panel (AID 1167). Also: test concentration not given here. To be noted: HepG2 mitochondrial potential, higher = more signal.
Assay [17] is described as follows: JC-1 mitochondrial signal, unstimulated adipocytes – cell-based, JC-1 fluorescence, 3T3-L1 adipocytes, 24 h, 100 nL compound, profiling panel (AID 1168). Also: test concentration not given here. To be noted: JC-1 mitochondrial fluorescence, higher = more signal, called active from +8 up or from −8 down.
Assay [18] is described as follows: JC-1 mitochondrial signal, unstimulated myeloma cells – cell-based, JC-1 fluorescence, RPMI8226, 24 h, 100 nL compound, profiling panel (AID 1169). Also: test concentration not given here. To be noted: JC-1 mitochondrial potential fluorescence, higher = more signal.
Assay [19] can be described thus: JC-1 mitochondrial signal, unstimulated MM1S myeloma – cell-based, JC-1 fluorescence, 24 h, 100 nL compound, profiling panel (AID 1170). Also: test concentration not given here. To be noted: MM1S mitochondrial potential, higher = more signal.
The nature of assay [20]: resazurin metabolic signal in A549 cells – cell-based, resazurin fluorescence, 24 h, PK04 Diversity Set, profiling panel (AID 1171). Also: test concentration not given here. To be noted: A549 viability, higher = more signal, called active from +8 up or from −8 down.

Each structure is given as a SMILES string. Activity calls are given as the source filed them.

NADPH oxidase 5 (Homo sapiens), sequence (Q96PH1 whole entry, looked up): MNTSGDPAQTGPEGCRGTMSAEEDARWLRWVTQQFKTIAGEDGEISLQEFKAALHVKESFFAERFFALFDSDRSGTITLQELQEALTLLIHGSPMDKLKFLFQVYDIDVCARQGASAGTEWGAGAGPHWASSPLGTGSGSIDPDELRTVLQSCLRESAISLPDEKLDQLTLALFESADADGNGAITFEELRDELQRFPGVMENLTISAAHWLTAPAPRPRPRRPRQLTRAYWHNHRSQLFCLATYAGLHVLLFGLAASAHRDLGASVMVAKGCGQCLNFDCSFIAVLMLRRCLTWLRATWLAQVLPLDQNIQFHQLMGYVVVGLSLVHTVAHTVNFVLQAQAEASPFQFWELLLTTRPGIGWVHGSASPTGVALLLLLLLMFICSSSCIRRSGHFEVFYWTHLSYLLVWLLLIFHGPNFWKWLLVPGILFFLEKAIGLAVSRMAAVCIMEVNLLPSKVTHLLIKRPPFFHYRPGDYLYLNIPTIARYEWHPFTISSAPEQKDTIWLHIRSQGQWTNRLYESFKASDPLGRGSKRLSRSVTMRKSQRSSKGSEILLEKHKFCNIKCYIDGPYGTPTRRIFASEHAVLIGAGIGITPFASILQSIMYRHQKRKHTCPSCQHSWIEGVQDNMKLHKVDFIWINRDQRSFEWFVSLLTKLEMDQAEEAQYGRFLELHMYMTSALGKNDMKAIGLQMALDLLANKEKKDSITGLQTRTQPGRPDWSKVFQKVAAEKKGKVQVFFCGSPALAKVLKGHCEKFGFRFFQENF

In the case of `C[C@H]1C2[C@H](Cc3ccccc3)NC(=O)[C@]23C(=O)NCC(=O)N2CCC[C@H]2C(=O)NC/C=C/CCC/C=C/C3[C@@H]2O[C@]12C` (stereo not given in full), the z-score in assay [1] was 1.38 (inactive); in assay [3], 1.44 (inactive); in [4] it was -0.0812 (inactive); in assay [5], 0.391 (inactive); in assay [6] it was 0.133 (inactive); in [7], 0.781. Moreover, the z-score in assay [8] is 1.61 (inactive); in [9], -0.66 (inactive); in [10], 1.88; in assay [11], 0.776; in assay [12], 1.42; in [13] it was -0.39. Moreover, the z-score in assay [14] was -0.37; in [15] it was -0.682; in assay [16] it was 0.624; in assay [17], 0.244 (inactive); in [18], -0.877; in assay [19], 1.41. Moreover, the z-score in [20] was -1.46 (inactive). Moreover, the composite z-score in [2] is -0.103.
Turning to `C=C(/C(=C/C[C@H](OC(C)=O)c1ccc(OCCO)cc1)c1cc(C(=O)OC)ccc1OC)C(C)C`, the z-score is 0.759 (inactive) in assay [1]; 19.2 (active) in assay [3]; 4.38 (inactive) in assay [4]; 3.26 (inactive) in assay [5]; 1.36 (inactive) in [6]; 0.31 in assay [7]. The z-score was 0.864 (inactive) in assay [8]; 0.217 (inactive) in assay [9]; -1.42 in [10]; 1.32 in [11]; 0.0952 in assay [12]; 0.861 in assay [13]. Also, the z-score was -3.04 in assay [14]; -2.43 in [15]; 2.82 in assay [16]; -0.0331 (inactive) in assay [17]; -0.669 in assay [18]; -0.631 in assay [19]. Moreover, the z-score in assay [20] is 1.05 (inactive). The same molecule showed a composite z-score in assay [2] of 0.0844.
Take `COC(=O)[C@]1(Cc2ccccc2)N=C(c2ccc(OCCCO)cc2)O[C@@H]1c1ccccc1N=[N+]=[N-]`: the z-score is -1.19 (inactive) in assay [1]; 28 (active) in assay [3]; 24.7 (active) in assay [4]; 0.883 (inactive) in assay [5]; 4.33 (inactive) in assay [6]; 0.483 in assay [7]. Besides, the z-score in assay [8] was -0.936 (inactive); in [9], 1.14 (inactive); in assay [10], 0.0948; in assay [11] it was -2.41; in assay [12], 0.574; in assay [13] it was -5.44. Moreover, the z-score in assay [14] is -3.61; in [15], -3.66; in assay [16], -2.75; in [17] it was -0.223 (inactive); in [18], -1.13; in assay [19], -2.9. For the same molecule, the z-score in assay [20] is -2.87 (inactive). The same molecule came in with a composite z-score in assay [2] of -0.324.
Consider `O=C1C2C=CC(C(O)c3ccc(-c4ccccc4)s3)N(Nc3ccccc3)C2C(=O)N1c1ccccc1` (stereo not given), for which the z-score in [1] was -0.517 (inactive); in assay [3], 8.45 (active); in [4] it was 2.11 (inactive); in assay [5], 0.214 (inactive); in assay [6] it was 1.1 (inactive); in [7] it was -0.505. Further, the z-score was -0.986 (inactive) in [8]; -3.23 (inactive) in assay [9]; -0.493 in assay [10]; -0.574 in assay [11]; -1.35 in assay [12]; 0.128 in assay [13]. In addition, the z-score in [14] is -0.338; in [15] it was -1.45; in [16] it was -1.75; in [17], 0.0226 (inactive); in assay [18], 0.054; in [19] it was -0.271. Further, in assay [20], the z-score was 0.0364 (inactive). Besides, the composite z-score in assay [2] is 0.591.
Regarding `CC(=O)NCCCC[C@@H]1NC(=O)[C@H]2C[C@@H](C(=O)O)[C@@H](c3ccc(O)cc3)N2C1=O`, the z-score in [1] is -0.73 (inactive); in assay [3], 2.25 (inactive); in assay [4] it was 2.24 (inactive); in assay [5], -0.368 (inactive); in [6], 0.912 (inactive); in assay [7] it was -1.14. The z-score in assay [8] was 1.61 (inactive); in [9], 0.625 (inactive); in assay [10] it was 1.64; in assay [11], -0.199; in assay [12], 0.766; in [13] it was -0.14. Moreover, the z-score in assay [14] was -2.18; in assay [15], -1.3; in assay [16], 0.237; in assay [17], 0.328 (inactive); in [18], -0.621; in [19], -1.55. In addition, the z-score in [20] was 0.273 (inactive). The molecule also gave a composite z-score in assay [2] of 0.249.
In the case of `C[N+](C)(C)CCCC[C@@H]1NC(=O)[C@@H]2C[C@H](C(=O)NCCCCCCNC(=O)CS)[C@H](c3ccc(O)cc3)N2C1=O`, the z-score in [1] is -0.432 (inactive); in assay [3], 2.2 (inactive); in [4] it was 0.244 (inactive); in assay [5], -3.26 (inactive); in assay [6], -0.114 (inactive); in [7], -0.489. In addition, the z-score is 0.614 (inactive) in [8]; 0.449 (inactive) in assay [9]; 0.0101 in assay [10]; -0.617 in assay [11]; -0.0068 in [12]; -0.0675 in [13]. Besides, the z-score in [14] is -0.14; in assay [15] it was -0.385; in [16], 0.439; in [17], -0.888 (inactive); in assay [18], -0.111; in assay [19], -0.432. In addition, the z-score in [20] is -0.382 (inactive). This molecule returned a composite z-score in assay [2] of -0.101.
Turning to `C=CCN(Cc1ccccc1)C(=O)C(c1cccs1)N(C(=O)/C=C\C(=O)O)c1ccc(CCOCCO)cc1` (stereo not given), the z-score is 1.61 (inactive) in assay [1]; 1.51 (inactive) in assay [3]; -0.707 (inactive) in [4]; 0.189 (inactive) in assay [5]; -1.04 (inactive) in assay [6]; 1.77 in [7]. The z-score was -0.108 (inactive) in assay [8]; -0.821 (inactive) in assay [9]; -0.58 in assay [10]; 0.631 in [11]; 0.007 in assay [12]; 0.97 in [13]. In addition, the z-score in [14] is 1.82; in [15], 0.526; in assay [16] it was 0.427; in assay [17] it was 0.319 (inactive); in assay [18], 0.697; in assay [19] it was -1.06. Also, in [20], the z-score was -0.52 (inactive). The molecule also yielded a composite z-score in assay [2] of -0.0538.
With `COC(=O)[C@@]1(Cc2ccc(OC)cc2)[C@H]2c3cc(C(=O)N4CCCC4)n(CCCNc4ncc(C(F)(F)F)cc4Cl)c3C[C@H]2CN1C(=O)c1ccccc1`, the z-score in assay [1] was -1.46 (inactive); in assay [3] it was 10.1 (active); in assay [4], 1.37 (inactive); in [5] it was 2.15 (inactive); in assay [6] it was 1.13 (inactive); in assay [7] it was -0.0195. For the same molecule, the z-score was 0.128 (inactive) in assay [8]; 0.577 (inactive) in assay [9]; 1.65 in [10]; -1.54 in assay [11]; -1.03 in assay [12]; -0.841 in [13]. The z-score in assay [14] was -1.9; in [15], -4.57; in assay [16] it was 0.261; in assay [17], -1.31 (inactive); in [18], -0.873; in assay [19], -1.28. For the same molecule, the z-score in assay [20] is -0.577 (inactive). In assay [2], the composite z-score was found to be 0.982.
Turning to `COc1ccccc1CN1C(=O)c2ccccc2[C@@H](C(=O)NCc2ccccc2)[C@@H]1c1ccc(CO)cc1`, the z-score in assay [1] was -0.0367 (inactive); in [3], 1.8 (inactive); in [4] it was 0.566 (inactive); in [5] it was 0.708 (inactive); in assay [6] it was 0.205 (inactive); in assay [7] it was 0.161. Besides, the z-score in assay [8] is -1.11 (inactive); in assay [9], 0.148 (inactive); in assay [10], -0.707; in assay [11], 1.2; in assay [12], 0.448; in [13], 0.292. Further, the z-score is -0.881 in assay [14]; 0.47 in assay [15]; 2.08 in [16]; 0.819 (inactive) in assay [17]; -0.288 in assay [18]; 0.544 in [19]. Besides, in [20], the z-score was 0.832 (inactive). In [2], the composite z-score was 0.148.

The record behind these values is PubChem BioAssay.
